High-throughput results as filed in PubChem.
Shown are actives, neighbours in structure and some others; about 3.1% of the full set was active somewhere.
BioA inh: inhibitors of Mycobacterium tuberculosis BioA enzyme | purified M. tuberculosis BioA enzyme, plate reader | inhibition, % at 9.99 µM | 0.096% of 360,000 active; in the data active = inhibition above about 40%
3CLpro inhibitor: SARS-CoV 3CLpro protease inhibition; P0C6X7; recombinant SARS-CoV 3CLpro, quenched FRET peptide cleavage; inhibition, % at 6 µM; 0.14% of 290,000 active; AID 1706; in the data active = inhibition above about 12%
GDH-TPI counter-1: counter-screen for M. tuberculosis FBA inhibitors: GDH-TPI coupled enzymes; GDH-TPI coupled enzyme counterscreen, NADH absorbance; inhibition, % at 4.8 µM; 1.2% of 360,000 active; AID 588335; in the data active = inhibition above about 30%;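 note: 0% = DMSO wells and 100% = wells lacking the enzyme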
FadD28 FP inh: blocks FadD28 binding to the bisubstrate probe; fluorescence polarization; AID 588549; inhibition, % at 12.5 µM; 0.22% of 360,000 active; in the data active = inhibition above about 8.5%, passing the limit was not always enough
FBA Mtb inh: Mtb fructose-bisphosphate aldolase inhibition. P9WQA3. 2.3% of 360,000 active. inhibition, % at 1 µM. purified M. tuberculosis FBA, fluorescence read-out;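 note: 0% = vehicle and 100% = reference inhibitor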
Target sequence (P9WQA3 whole entry, looked up): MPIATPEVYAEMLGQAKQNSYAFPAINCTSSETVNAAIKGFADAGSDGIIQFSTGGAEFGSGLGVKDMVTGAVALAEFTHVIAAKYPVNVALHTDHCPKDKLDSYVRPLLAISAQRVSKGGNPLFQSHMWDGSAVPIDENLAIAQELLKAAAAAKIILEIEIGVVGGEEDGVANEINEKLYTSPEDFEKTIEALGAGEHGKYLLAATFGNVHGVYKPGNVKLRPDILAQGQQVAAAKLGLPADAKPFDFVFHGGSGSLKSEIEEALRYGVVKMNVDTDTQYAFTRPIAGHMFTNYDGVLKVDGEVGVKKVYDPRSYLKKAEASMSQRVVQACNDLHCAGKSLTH
Mtb FBA inh conf: confirmation of M. tuberculosis fructose-bisphosphate aldolase inhibitors; shares compounds with FBA Mtb inh; purified M. tuberculosis FBA, fluorescence read-out; inhibition, % at 1 µM; 78% of 5,600 active; AID 651616;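 note: 0% = vehicle wells and 100% = reference inhibitor wells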
GDH-TPI counter-2: GDH-TPI inhibition counter-screen for FBA inhibitors; GDH-TPI coupled enzyme counterscreen, fluorescence; 81% of 5,600 active; shares compounds with FBA Mtb inh; inhibition, % at 1 µM; in the data active = inhibition above about 10%
* = called active by the depositor; x = no result given; + = active, no number. Cut-off read from the data, not from the text of the source, unless noted: active = inhibition above about 27%; inactive = the rest.

SMILES	BioA inh	3CLpro inhibitor	GDH-TPI counter-1	FadD28 FP inh	FBA Mtb inh	Mtb FBA inh conf	GDH-TPI counter-2
C[C@@H]1CN([C@@H](C)CO)C(=O)Cc2cc(NC(=O)C3CC3)ccc2O[C@@H]1CN(C)C(=O)Nc1ccc(C(F)(F)F)cc1	2	x	x	x	x	x	x
O=C(NNC(=O)C1C2C=CC(C2)C1C(=O)O)c1cc(Cl)ccc1O (configuration not stated)	-1	-3	7	-2	65*	59*	55*
Cc1[nH]nc2c1C(c1ccc(N(C)C)cc1)C1=C(CC(C)(C)CC1=O)N2 (configuration not stated)	-3	3	0	-1	-1	x	x
Fc1cccc(NC(=S)NNc2c3ccccc3nc3ccccc23)c1	x	2	10	-3	50*	187*	132*
CCOC(=O)c1ccc(C(=O)OCC)c(NC(=S)Nc2ccc([N+](=O)[O-])cc2OC)c1	2	6	19	-3	31*	-4	-6
CCN(CC)CCCNc1nc(C)cc(COC)c1C#N	x	5	6	-1	76*	114*	103*
CCN(CC)S(=O)(=O)c1ccc(-c2cn3cc(Cl)ccc3n2)cc1	0	1	13	-5	31*	x	+
COc1ccc(C2Nc3ccccc3C(=O)N2c2ccccc2)cc1COc1ccccn1 (configuration not stated)	3	-1	-5	-4	90*	90*	75*
Cn1nc(-c2ccc(Cl)cc2)c2cc(C(=O)NCCN3CCOCC3)sc21	-1	-6	1	-6	34*	41*	26*
O=C(Nc1ccc(C(=O)O)cc1)Nc1ccc([N+](=O)[O-])cc1	1	0	22	0	1	x	x
CCCSc1ccccc1C(=O)N1CCN(C(=O)c2ccco2)CC1	1	5	12	0	55*	+	+
Cc1ccc2c(c1)COc1c3ccc(C(=O)N[C@@H](C)CO)cc3nn1-2	-3	x	21	-1	34*	+	+
COc1cc2cc(CN(Cc3cccnc3)C(=O)NCc3ccccc3)c(=O)[nH]c2cc1OC	2	-4	26	-2	32*	26	20*
O=C(NC1CCCCC1)N[C@@H]1CC[C@@H](CCNS(=O)(=O)c2ccccc2)O[C@@H]1CO	-3	x	x	x	x	x	x
Cc1c(Nc2nc3ccccc3nc2N2CCN(c3ccccc3)CC2)c(=O)n(-c2ccccc2)n1C	x	-4	8	-2	1	x	x
CCOC(=O)c1sc(=S)n(-c2ccccc2)c1N(C(C)=O)C(C)=O	1	2	11	0	0	x	x
COc1ccc(-c2cc3c(=O)n(CC(=O)NCc4cccnc4)nc(C)n3n2)cc1	0	3	-3	-3	28*	16	11*
COc1cc2oc3ccc(C#Cc4ccccn4)cc3c(=O)c2cc1OC	-1	x	5	-1	67*	-3	-5
CC(C)CC#Cc1ccc2c(c1)O[C@@H](CN(C)C(=O)c1cccnc1)[C@@H](C)CN([C@H](C)CO)S2(=O)=O	10	x	x	x	x	x	x
CCOC(=O)c1ccc(N2C=C(C(=O)OC)C(c3cccc(O)c3)C(C(=O)OC)=C2)cc1	x	2	7	-1	111*	97*	81*
CCN1CC=C2C(C#N)=C(N)C(C#N)(C#N)C(CCc3ccccc3)C2C1 (configuration not stated)	-11	-5	8	-1	36*	74*	65*
CC(C)NC(=O)NCC[C@@H]1CC[C@@H](NS(=O)(=O)c2ccc(-c3ccccc3)cc2)[C@H](CO)O1	0	x	x	x	x	x	x
CCOC(=O)c1sc(N)nc1-c1ccccc1	-1	-1	7	0	7	x	x
CCCc1cc(=O)n2c([nH]c3ccccc32)c1C#N	2	-1	0	-2	54*	+	195*
CC(C)Cn1c(CNC(=O)c2ccccc2)nc2ccccc21	-4	-1	-6	3	0	x	x
SMILES	BioA inh	3CLpro inhibitor	GDH-TPI counter-1	FadD28 FP inh	FBA Mtb inh	Mtb FBA inh conf	GDH-TPI counter-2
Cc1c(O)ccc2c(CN3CCN(C/C=C/c4ccccc4)CC3)cc(=O)oc12	x	1	0	-6	64*	74*	56*
O=C1C(Cl)=C(N2CCCCCC2)C(=O)N1c1ccccc1Cl	x	0	-1	-3	-1	x	x
Cc1noc(C)c1S(=O)(=O)Nc1ccc2c(c1)C(=O)N([C@@H](C)CO)C[C@@H](C)[C@H](CN(C)Cc1ccc3c(c1)OCO3)OCCCC[C@@H](C)O2	-3	x	x	x	x	x	x
CCCc1cc(-n2cnc3ccccc32)n2c(nc3ccccc32)c1C#N	27	1	10	0	5	x	x
CCOc1ccc2[nH]c3c(NCCc4ccc(OC)c(OC)c4)ncnc3c2c1	x	2	16	-1	32*	181*	147*
OC1CCC(Nc2ccn3nc(-c4cccc(Cl)c4)cc3n2)CC1 (configuration not stated)	3	x	6	-4	34*	61*	42*
CCOc1ccc(C2C(C(=O)OC)=CN(C(C)c3ccccc3)C=C2C(=O)OC)cc1 (configuration not stated)	-1	2	-4	-1	71*	+	+
COc1cccc(OC)c1C(=O)Nc1nnc(-c2cccs2)s1	0	2	29	-4	13	x	x
Cc1ccc(CNC(=O)c2ccccc2NS(C)(=O)=O)cc1	-2	-2	1	-3	38*	+	+
CCOc1ccc2oc(C(=O)OCC(=O)NC(=O)NC)c(C)c2c1	1	2	16	-3	8	x	x
COCCNC(=O)c1cc2c(=O)[nH]c3ccccc3c2s1	1	-9	19	-2	78*	102*	84*
COc1ccc(CCn2c(N)c(C(=O)NCc3ccco3)c3nc4ccccc4nc32)cc1OC	2	4	16	-18	11	x	x
CCCC#Cc1cnc2c(c1)C(=O)N([C@@H](C)CO)C[C@H](C)[C@@H](CN(C)C(=O)c1ccc(F)cc1)O2	1	x	x	x	x	x	x
COc1ccc(C2Nc3ccccc3C(=O)N2O)cc1OC (configuration not stated)	x	-2	-1	-3	5	x	x
O=C(N/N=C/c1ccc2c(c1)OCO2)c1ccc2c(c1)OCO2	0	1	16	-4	-2	x	x
COc1ccc(-c2c[n+]3c4n2CCCCC4=C(c2ccccc2)C3)cc1	10	6	20	-4	106*	-2	-4
C[C@@H](NC(=O)C[C@H]1CC[C@@H]2[C@H](COC[C@@H](O)CN2C)O1)c1ccccc1	2	x	x	x	x	x	x
CC(=O)Nc1cccc(NC(=O)c2c(-c3ccccc3Cl)noc2C)c1	-2	2	-2	-4	-3	x	x
O=C1Nc2ccc(S(=O)(=O)NCC3CCCO3)c3cccc1c23 (configuration not stated)	x	1	3	0	50*	47*	31*
O=C(O)C1CCN(C(=O)COc2ccc3c4c(c(=O)oc3c2)CCC4)CC1	1	-2	16	1	41*	124*	79*
